Laboratory results published in PubChem BioAssay AID1159580 (chemical genetic matrix, 2015).
The whole screen tested about 5,500 compounds, of which about 2,000 (36%) were called active. About 18% were inconclusive and are not listed. No stated cut-off is given here; in the data, active means normalized growth mostly below about 0.91 (no sharp cut-off); inconclusive means no clear call, values can overlap the other calls; inactive means mostly above about 0.92. Some of the results follow.

Assay: chemical genetic growth profiling, strain panel (AID 1159580);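 further: tested at 20 µM; growth read once vehicle control cultures reached saturation at 30 °C; 1 = growth at the plate median or of vehicle wells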
Conditions: growth OD

Measured: normalized growth

CN(C)CC[C@H](c1ccc(Cl)cc1)c1ccccn1
inactive: S. cerevisiae deletion strains, locus YJR075W, strain HOC1, stronger effect = lower value 0.994 | S. cerevisiae deletion strains, locus YKL009W, strain mrt4, stronger effect = lower value 1.01 | S. cerevisiae deletion strains, locus YKL068W, stronger effect = lower value 0.997 | S. cerevisiae deletion strains, locus YKL085W, strain MDH1 (second series), stronger effect = lower value 0.995 | S. cerevisiae deletion strains, locus YKL085W, strain MDH1, stronger effect = lower value 0.995 | S. cerevisiae deletion strains, locus YKL160W, strain elf1, stronger effect = lower value 0.994 | S. cerevisiae deletion strains, locus YKL190W, strain CNB1, stronger effect = lower value 1 | S. cerevisiae deletion strains, locus YKR001C, strain vps1, stronger effect = lower value 0.989 | S. cerevisiae deletion strains, locus YKR026C, strain gcn3, stronger effect = lower value 1 | S. cerevisiae deletion strains, locus YKR091W, strain srl3, stronger effect = lower value 1.01 | S. cerevisiae deletion strains, locus YLL001W, strain dnm1, stronger effect = lower value 0.991 | S. cerevisiae deletion strains, locus YLL026W, stronger effect = lower value 0.997 | S. cerevisiae deletion strains, locus YLL041C, strain sdh2, stronger effect = lower value 0.992 | S. cerevisiae deletion strains, locus YLR027C, strain aat2, stronger effect = lower value 1 | S. cerevisiae deletion strains, locus YLR039C, strain RIC1, stronger effect = lower value 1.04 | S. cerevisiae deletion strains, locus YLR058C, strain SHM2, stronger effect = lower value 1 | S. cerevisiae deletion strains, locus YLR102C, strain apc9, stronger effect = lower value 0.989 | S. cerevisiae deletion strains, locus YLR113W, strain HOG1, stronger effect = lower value 1.02 | S. cerevisiae deletion strains, locus YLR221C, strain rsa3, stronger effect = lower value 1.01 | S. cerevisiae deletion strains, locus YLR258W, strain gsy2, stronger effect = lower value 0.993 | S. cerevisiae deletion strains, locus YLR262C, strain YPT6 (second series), stronger effect = lower value 1.01 | S. cerevisiae deletion strains, locus YLR262C, strain YPT6, stronger effect = lower value 1 | S. cerevisiae deletion strains, locus YLR268W, strain sec22, stronger effect = lower value 0.965 | S. cerevisiae deletion strains, locus YLR320W, strain mms22, stronger effect = lower value 0.997 | S. cerevisiae deletion strains, locus YLR330W, strain CHS5, stronger effect = lower value 1.01 | S. cerevisiae deletion strains, locus YLR342W, strain FKS1 (second series), stronger effect = lower value 1.02 | S. cerevisiae deletion strains, locus YLR342W, strain FKS1, stronger effect = lower value 1 | S. cerevisiae deletion strains, locus YLR357W, strain rsc2, stronger effect = lower value 0.959 | S. cerevisiae deletion strains, locus YLR370C, strain arc18, stronger effect = lower value 1 | S. cerevisiae deletion strains, locus YLR371W, strain rom2, stronger effect = lower value 0.991 | S. cerevisiae deletion strains, locus YLR384C, strain iki3, stronger effect = lower value 0.996 | S. cerevisiae deletion strains, locus YLR418C, strain cdc73, stronger effect = lower value 0.994 | S. cerevisiae deletion strains, locus YML016C, strain PPZ1, stronger effect = lower value 1 | S. cerevisiae deletion strains, locus YML032C, strain rad52, stronger effect = lower value 0.966 | S. cerevisiae deletion strains, locus YML120C, strain ndi1, stronger effect = lower value 1.01 | S. cerevisiae deletion strains, locus YML124C, strain tub3, stronger effect = lower value 0.994 | S. cerevisiae deletion strains, locus YMR058W, strain fet3, stronger effect = lower value 1 | S. cerevisiae deletion strains, locus YMR078C, strain ctf18, stronger effect = lower value 0.993 | S. cerevisiae deletion strains, locus YMR125W, strain sto1, stronger effect = lower value 0.997 | S. cerevisiae deletion strains, locus YMR129W, stronger effect = lower value 1 | S. cerevisiae deletion strains, locus YMR205C, strain PFK2, stronger effect = lower value 1.02 | S. cerevisiae deletion strains, locus YMR223W, strain ubp8, stronger effect = lower value 1.01 | S. cerevisiae deletion strains, locus YMR231W, strain pep5, stronger effect = lower value 0.993 | S. cerevisiae deletion strains, locus YMR263W, strain SAP30, stronger effect = lower value 1.02 | S. cerevisiae deletion strains, locus YMR307W, strain GAS1, stronger effect = lower value 0.99 | S. cerevisiae deletion strains, locus YNL067W, strain RPL9B, stronger effect = lower value 0.999 | S. cerevisiae deletion strains, locus YNL071W, strain lat1, stronger effect = lower value 0.998 | S. cerevisiae deletion strains, locus YNL128W, strain TEP1, stronger effect = lower value 1.01 | S. cerevisiae deletion strains, locus YNL153C, strain GIM3, stronger effect = lower value 0.992 | S. cerevisiae deletion strains, locus YNL183C, strain NPR1, stronger effect = lower value 0.956 | S. cerevisiae deletion strains, locus YNL209W, strain ssb2, stronger effect = lower value 1 | S. cerevisiae deletion strains, locus YNL233W, strain BNI4, stronger effect = lower value 1.01 | S. cerevisiae deletion strains, locus YNL248C, strain rpa49, stronger effect = lower value 0.945 | S. cerevisiae deletion strains, locus YNL250W, strain rad50, stronger effect = lower value 0.977 | S. cerevisiae deletion strains, locus YNL271C, strain bni1, stronger effect = lower value 0.988 | S. cerevisiae deletion strains, locus YNL298W, strain CLA4, stronger effect = lower value 0.996 | S. cerevisiae deletion strains, locus YNL307C, strain MCK1, stronger effect = lower value 1 | S. cerevisiae deletion strains, locus YNL322C, strain KRE1 (second series), stronger effect = lower value 1.02 | S. cerevisiae deletion strains, locus YNL322C, strain KRE1, stronger effect = lower value 1 | S. cerevisiae deletion strains, locus YNR049C, strain mso1, stronger effect = lower value 0.996 | S. cerevisiae deletion strains, locus YNR052C, strain pop2, stronger effect = lower value 0.989 | S. cerevisiae deletion strains, locus YOL006C, strain TOP1, stronger effect = lower value 1 | S. cerevisiae deletion strains, locus YOL012C, strain htz1 0.629 | S. cerevisiae deletion strains, locus YOL147C, strain pex11, stronger effect = lower value 0.991 | S. cerevisiae deletion strains, locus YOR001W, strain rrp6, stronger effect = lower value 0.987 | S. cerevisiae deletion strains, locus YOR061W, strain CKA2, stronger effect = lower value 1.01 | S. cerevisiae deletion strains, locus YOR069W, strain VPS5, stronger effect = lower value 1 | S. cerevisiae deletion strains, locus YOR070C, strain gyp1, stronger effect = lower value 0.997 | S. cerevisiae deletion strains, locus YOR080W, strain dia2, stronger effect = lower value 0.997 | S. cerevisiae deletion strains, locus YOR083W, strain WHI5, stronger effect = lower value 0.997 | S. cerevisiae deletion strains, locus YOR106W, strain vam3, stronger effect = lower value 1.01 | S. cerevisiae deletion strains, locus YOR136W, strain idh2, stronger effect = lower value 0.992 | S. cerevisiae deletion strains, locus YOR144C, strain elg1, stronger effect = lower value 0.988 | S. cerevisiae deletion strains, locus YOR184W, strain ser1, stronger effect = lower value 1.02 | S. cerevisiae deletion strains, locus YOR231W, strain MKK1, stronger effect = lower value 0.998 | S. cerevisiae deletion strains, locus YOR265W, strain rbl2, stronger effect = lower value 1 | S. cerevisiae deletion strains, locus YOR270C, strain vph1, stronger effect = lower value 1.01 | S. cerevisiae deletion strains, locus YOR290C, strain snf2, stronger effect = lower value 0.998 | S. cerevisiae deletion strains, locus YOR316C, strain cot1, stronger effect = lower value 0.995 | S. cerevisiae deletion strains, locus YPL051W, strain arl3, stronger effect = lower value 1.01 | S. cerevisiae deletion strains, locus YPL055C, strain LGE1, stronger effect = lower value 1.02 | S. cerevisiae deletion strains, locus YPL078C, strain atp4, stronger effect = lower value 0.989 | S. cerevisiae deletion strains, locus YPL106C, strain sse1, stronger effect = lower value 1.01 | S. cerevisiae deletion strains, locus YPL240C, strain hsp82, stronger effect = lower value 0.997 | S. cerevisiae deletion strains, locus YPL241C, strain CIN2, stronger effect = lower value 1 | S. cerevisiae deletion strains, locus YPL256C, strain CLN2, stronger effect = lower value 0.985 | S. cerevisiae deletion strains, locus YPR119W, strain clb2, stronger effect = lower value 0.989 | S. cerevisiae deletion strains, locus YPR141C, strain kar3, stronger effect = lower value 0.98 | S. cerevisiae deletion strains, locus YPR163C, strain tif3, stronger effect = lower value 0.992 | S. cerevisiae deletion strains, locus YPR167C, strain met16, stronger effect = lower value 0.994 | S. cerevisiae deletion strains, strain wtn01, stronger effect = lower value 0.995 | S. cerevisiae strains, strain wild type, stronger effect = lower value 1.01
